We go through 14 compounds from PubChem BioAssay (NCI).

Assay in all cases: NCI-60 one-dose screen, 48 h (100 = growth as untreated, 0 = no growth, -100 = all killed)
Common to all, as to settings: 10 µM unless noted

The test system of assay [1] is DU-145 prostate.
For assay [2], the system named is K-562 leukemia.
For assay [3], the system named is MALME-3M melanoma.
Assay [4] relates to MDA-MB-231 breast.
Assay [5] concerns RXF 393 renal.
For assay [6], the system named is SF-268 CNS.
The test system of assay [7] is SF-295 CNS.
For assay [8], the system named is SF-539 CNS.
Assay [9] relates to UACC-257 melanoma.
The subject of assay [10] is M14 melanoma.
The subject of assay [11] is HCT-15 colon.
Assay [12] has as its system HT29 colon.
Assay [13] concerns SNB-19 CNS.
Assay [14] concerns U251 CNS.
For assay [15], the system named is PC-3 prostate.
The test system of assay [16] is SK-MEL-5 melanoma.
The subject of assay [17] is UACC-62 melanoma.
The subject of assay [18] is LOX IMVI melanoma.
Assay [19] deals with SK-MEL-28 melanoma.
For assay [20], the system named is SNB-75 CNS.

This is part of a sample that, as a whole, favours compounds with a hit. Of some 83,000 tested, about 20% had one in any assay.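 Percent growth is the endpoint: 0 to 100 indicates growth inhibition (40 means 60% inhibition), 0 means no net growth, and negative values indicate cell death.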 Values without a mark were called inactive. Active and inactive are the calls of the source. The calls were made as follows: active = growth percent below 10; inactive = the rest.

In the case of `CC(C)CSc1ncnc2nc[nH]c12`, the growth in [1] is 100%; in [2], 102%; in assay [3], 104%; in assay [4], 98.3%; in [5] it was 92.3%; in [6] it was 91.5%. In addition, the growth in assay [7] was 103%; in [8] it was 88.4%; in assay [9], 98.4%; in assay [10], 98.4%; in assay [11] it was 97.2%; in [12] it was 99.5%. The growth in assay [13] was 93.8%; in assay [14] it was 103%; in assay [15] it was 81.7%; in assay [16], 95.6%; in [17], 84.8%; in assay [18], 98%. The growth in assay [19] was 101%.

Regarding `CNc1cc(C(=O)O)nc(NC)n1`, the growth is 103% in assay [1]; 101% in [2]; 95.6% in assay [3]; 93.1% in assay [4]; 96% in assay [5]; 100% in assay [6]. Moreover, the growth in [7] is 100%; in [8] it was 94.6%; in assay [9] it was 94.4%; in assay [10], 92.7%; in [11] it was 96.4%; in assay [12], 104%. In addition, the growth was 92.5% in [13]; 99.8% in [14]; 94.9% in [15]; 96.7% in assay [16]; 97.8% in [17]; 99.8% in [18]. The growth in assay [19] was 92.7%.

`CCOc1ccc(S(=O)(=O)Nc2ccc3c(c2)N(S(=O)(=O)CC)CCC3)cc1`: the growth is 89.6% in [1]; 71.6% in assay [2]; 100% in [3]; 88.7% in assay [4]; 86.2% in [5]; 74.1% in assay [6]. The growth in assay [7] was 59.2%; in [8], 61.6%; in assay [9], 85.4%; in [10], 107%; in assay [11] it was 89.9%; in assay [12], 72.7%. For the same compound, the growth is 80.4% in assay [13]; 61.8% in assay [14]; 73.1% in assay [15]; 74.9% in assay [16]; 64.8% in assay [17]; 83.4% in assay [18]. In addition, in [19], the growth is 103%.

On to `O=C(NCCCNC(=O)OCc1ccc2cccc(O)c2n1)OCc1ccc2cccc(O)c2n1`, for which the growth is 28.7% in assay [1]; 14.1% in assay [2]; 72.3% in assay [3]; 70% in assay [4]; 0.757% (active) in assay [5]; 54% in assay [6]. Further, the growth in assay [7] was 38.7%; in [8], 35.1%; in [9], 53.9%; in assay [10], 38.9%; in assay [11], 1.71% (active); in [12], 17%. The growth in [13] was 54.6%; in assay [14], 39.8%; in [15], 56.6%; in assay [16], 61.5%; in assay [17], 39.6%; in [18], -73.2% (active). Also, the growth in assay [19] was 64.3%.

On to `Cc1cc2c(C(C)C)c(O)c(O)c(C=NCc3ccoc3)c2c(O)c1-c1c(C)cc2c(C(C)C)c(O)c(O)c(C=NCc3ccco3)c2c1O`, for which the growth in assay [1] is 49.1%; in assay [2], 9.26% (active); in [3], 66.4%; in [4] it was 31.8%; in assay [5] it was 58.7%; in assay [6], 34.9%. Also, the growth was 22% in assay [7]; 60.2% in assay [8]; 80.9% in assay [9]; 65.4% in assay [10]; 19.5% in assay [11]; 31.2% in assay [12]. Moreover, the growth in assay [13] is 19.8%; in assay [14] it was 25.6%; in assay [15] it was 29.7%; in assay [16] it was 91.7%; in [17], 67.9%; in assay [18], 37%. For the same compound, the growth in assay [19] was 70.3%.

Regarding `Cc1ccc(-c2cc(O)c(-c3ccc(C)cc3C)cc2O)c(C)c1`, the growth is 80% in assay [1]; 25.8% in [2]; 115% in [3]; 58.2% in assay [4]; 67.5% in [5]; 57.4% in assay [6]. Besides, the growth is 65.7% in [7]; 47.8% in assay [8]; 79% in assay [9]; 66.8% in assay [10]; 29.5% in assay [11]; 42.3% in assay [12]. The growth in [13] was 71.9%; in [14], 38.2%; in assay [15], 52.1%; in [16], 12.4%; in [17], 54.8%; in [18], 33.4%. The growth in assay [19] is 85.2%.

With `CCOC(=O)Nc1ccc2c(c1)/C(=N\NC(=S)NC)c1ccccc1-2`, the growth in assay [1] was 88.9%; in assay [2], 77.2%; in [3], 115%; in assay [4] it was 65%; in assay [5], 7.59% (active); in [6], 101%. Also, the growth is 46.8% in assay [7]; 71.4% in assay [8]; 107% in [9]; 78.2% in [10]; 66.7% in assay [11]; 88% in assay [12]. Also, the growth is 71.8% in assay [13]; 62% in assay [14]; 81.8% in assay [15]; 73.5% in assay [16]; 71.9% in assay [17]; 67.1% in assay [18]. Further, the growth in assay [19] is 82.7%.

In the case of `COc1ccc(-c2ccc(NNC(=O)c3ccc(F)cc3)nn2)cc1OC`, the growth in assay [1] is 65.6%; in assay [2] it was 55%; in [3] it was 98.8%; in assay [4] it was 36.2%; in assay [5] it was 19.5%; in [6], 58.2%. In addition, the growth was 84.7% in [7]; 65.8% in [8]; 102% in assay [9]; 100% in assay [10]; 59.7% in [12]; 8.18% (active) in [20]. The growth in assay [13] is 68.3%; in assay [14], 77.1%; in [15] it was 73.5%; in assay [16], 71.6%; in assay [17], 88.6%; in assay [18], 44.2%. In addition, the growth in [19] is 101%.

In the case of `COc1cc(NCc2ccccc2O)c2ncccc2c1`, the growth in assay [1] is 112%; in [2], 97.3%; in [3] it was 92.9%; in assay [4] it was 91.3%; in assay [5], 100%; in assay [6], 110%. Also, the growth in [7] was 129%; in [8], 86%; in assay [9], 109%; in [10], 94.4%; in assay [11], 77.8%; in assay [12], 102%. Further, the growth in assay [13] was 92.8%; in assay [14] it was 98.9%; in assay [15], 83.6%; in [16], 101%; in assay [17], 95%; in assay [18], 83.9%. Besides, the growth in assay [19] is 111%.

For the compound `C=CCCCCCCCCC(=O)OC(C)C`, the growth was 101% in [1]; 107% in assay [2]; 78.9% in assay [3]; 97.4% in [4]; 93.2% in assay [5]; 96.9% in [6]. Further, the growth in [7] is 98.8%; in assay [8] it was 104%; in assay [9], 94.9%; in assay [10], 96.4%; in assay [11] it was 99.1%; in [12] it was 98.6%. Moreover, the growth in [13] was 105%; in assay [14] it was 96.1%; in assay [15], 99.7%; in [16] it was 95.9%; in assay [17] it was 105%; in [18], 100%. In assay [19], the growth was 104%.

For the compound `ClC1=C(Cl)C(Cl)=C(Cl)C1=Cc1ccccc1`, the growth in [1] was -76.4% (active); in [2], 1.01% (active); in assay [3] it was -53.7% (active); in assay [4], -21% (active); in assay [5], -91.4% (active); in assay [6] it was -44.9% (active). Further, the growth was -30.1% (active) in assay [7]; -43.6% (active) in assay [8]; -66.7% (active) in assay [9]; -93.1% (active) in assay [10]; -55.1% (active) in assay [11]; -30.1% (active) in assay [12]. Further, the growth was -16.8% (active) in [13]; -50.3% (active) in assay [14]; -10.3% (active) in assay [15]; -95.8% (active) in [16]; -77% (active) in [17]; -91.5% (active) in assay [18]. Besides, the growth in assay [19] was -87.5% (active).

In the case of `O=S(=O)(NCCNc1nccc(-c2c(-c3cccc(F)c3)nc3occn23)n1)c1ccc(C(F)(F)F)cc1`, the growth was 87.9% in [1]; 69.8% in [2]; 86.2% in assay [3]; 86.9% in [4]; 67.9% in assay [5]; 70.4% in assay [6]. In addition, the growth in [7] is 110%; in [8], 109%; in assay [9] it was 104%; in assay [10], 95.4%; in assay [11], 95.5%; in assay [12], 62.3%. Further, the growth was 98% in assay [13]; 92% in [14]; 55.2% in [15]; 92% in assay [16]; 76.2% in [17]; 95.8% in assay [18]. The growth in assay [19] is 78.7%.

As to `C#CCNC(=O)CC[C@]1(C)[C@H]2CC[C@@H]3[C@@H]([C@@](C)(O)CCC=C(C)C)CC[C@@]3(C)[C@]2(C)CC[C@H]1C(=C)C`, the growth was 52.7% [100 µM] in assay [1]; 5.99% [100 µM] (active) in [2]; -73.6% [100 µM] (active) in [3]; -24.5% [100 µM] (active) in assay [4]; 30.6% [100 µM] in assay [5]; -28.8% [100 µM] (active) in assay [6]. Besides, the growth is 49% [100 µM] in [7]; -81% [100 µM] (active) in [8]; 61.5% [100 µM] in assay [9]; 53.1% [100 µM] in assay [10]; 67.3% [100 µM] in assay [11]; -30.8% [100 µM] (active) in assay [12]. The growth in assay [13] is 60.9% [100 µM]; in assay [14], -71.4% [100 µM] (active); in assay [15], 20.5% [100 µM]; in [16] it was 9.4% [100 µM] (active); in [17], 34% [100 µM]; in assay [18], -67.7% [100 µM] (active). In assay [19], the growth was 54.1% [100 µM].

`N#C/C(C(=O)c1ccccc1)=C1/C(=O)Nc2ccc(F)cc21`: the growth was 110% in [1]; 110% in [2]; 104% in assay [3]; 92.2% in assay [4]; 127% in assay [5]; 101% in assay [6]. The growth in assay [7] was 102%; in [8], 96.9%; in assay [9], 103%; in assay [10], 104%; in assay [11], 106%; in [12], 116%. Besides, the growth is 98.4% in [13]; 104% in assay [14]; 103% in assay [16]; 92.7% in assay [17]; 100% in [18]; 108% in [19].
